Bioassay records from PubChem BioAssay.
Only some compounds are listed: those with a hit (about 3.5% of all), similar ones and a draw of the others.
GPR151 ag: activators of human GPR151, primary screen, cell-based, PathHunter beta-arrestin, luminescence; PathHunter beta-arrestin GPR151 cells; G-protein coupled receptor 151 (Homo sapiens), Q8TDV0; activation, % at 11.2 µM; AID 1508602, 2020; 650,000 compounds, 1% hits; in the data active = activation above about 4.9%;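 note: 0% = median of compound wells and 100% = cells with positive control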
FBW7 act: FBW7 E3 ligase activators, primary screen, biochemical, AlphaScreen, human | AlphaScreen FBW7–phospho-cyclin E peptide binding, activator screen | normalized activity (activation), % at 26.1 µM | 650,000 compounds, 0.13% hits | AID 1259310, 2017; in the data active = normalized activity above about 1.9%;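 note: purified mutant Fbw7 with reduced substrate affinity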
Target sequence (Q969H0 whole entry, looked up): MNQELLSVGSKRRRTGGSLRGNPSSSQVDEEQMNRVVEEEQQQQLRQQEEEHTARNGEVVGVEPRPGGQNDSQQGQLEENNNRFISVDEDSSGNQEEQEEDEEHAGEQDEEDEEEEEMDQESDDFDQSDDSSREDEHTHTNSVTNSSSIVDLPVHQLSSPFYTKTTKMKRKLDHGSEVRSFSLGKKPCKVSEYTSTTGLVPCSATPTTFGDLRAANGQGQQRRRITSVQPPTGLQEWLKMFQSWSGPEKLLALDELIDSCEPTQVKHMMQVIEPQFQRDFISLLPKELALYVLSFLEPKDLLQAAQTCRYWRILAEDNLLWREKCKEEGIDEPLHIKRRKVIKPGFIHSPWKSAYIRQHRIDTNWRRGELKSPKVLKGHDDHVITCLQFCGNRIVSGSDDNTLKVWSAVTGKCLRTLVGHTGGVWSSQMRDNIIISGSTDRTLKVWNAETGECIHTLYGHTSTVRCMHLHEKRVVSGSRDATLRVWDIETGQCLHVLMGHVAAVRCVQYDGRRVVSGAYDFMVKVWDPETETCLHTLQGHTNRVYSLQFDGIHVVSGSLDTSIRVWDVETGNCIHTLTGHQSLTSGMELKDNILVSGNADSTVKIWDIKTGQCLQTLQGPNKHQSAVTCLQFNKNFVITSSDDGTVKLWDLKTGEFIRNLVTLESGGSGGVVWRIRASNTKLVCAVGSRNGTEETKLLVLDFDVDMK
MITF inh: MITF inhibitors, primary screen, biochemical, AlphaScreen, human. Microphthalmia-associated transcription factor (Homo sapiens), O75030. AlphaScreen MITF homodimerization, bead proximity signal. inhibition, % at 2.6 µM. 650,000 compounds, 0.91% hits; in the data active = inhibition above about 50%;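 note: 0% = vehicle wells with protein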
TEAD-YAP inh: TEAD-YAP interaction inhibition, primary screen, TEAD-YAP interaction inhibitor project, luminescence, HEK-TIYL cells; TEAD-Gal4/YAP UAS-luciferase luminescence; inhibition, % at 9.12 µM; 640,000 compounds, 1.4% hits; AID 1259422, 2018; in the data active = inhibition above about 32%;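 note: 0% = median of test compound wells and 100% = reference inhibitor wells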
* = called active by the depositor.

SMILES | GPR151 ag | FBW7 act | MITF inh | TEAD-YAP inh
NC(=O)c1cn(-c2ccccc2)nc1-c1ccc(Cl)cc1 | -1 | 0 | 16 | 1
Nc1nccc(-c2ccc3nc(C4COc5ccc(C(=O)NCCc6cccnc6)cc5C4)[nH]c3c2)n1 (stereo unspecified) | 1 | 4.2* | 7 | 0
Cc1cnc(Nc2ccc(N3CCOCC3)cc2)nc1NCCOc1ccccc1 | 3 | 0 | 14 | 48*
Fc1ccc(C2=Nn3c(nnc3-c3ccccc3)SC2)cc1 | -1 | 0 | 3 | 7
N=C1/C(=C\c2ccc([N+](=O)[O-])o2)C(=O)N=C2SC(N3CCCCC3)=NN12 | -1 | 0 | 67* | -1
CC(C(=O)O)C1Sc2ccccc2N(Cc2cccc(Cl)c2)C1=O (stereo unspecified) | 0 | 0 | -8 | -6
COc1ccc(CCNc2ncnc3c2nc(Nc2ccc(N4CCOCC4)cc2)n3C(C)C)cc1 | 4 | 0 | 7 | 79*
CCC(C)(C)n1nnnc1C(c1ccc(O)cc1)N1CCc2ccccc2C1 (stereo unspecified) | 1 | 0 | -2 | 77*
CCCCOc1ccc(C(=O)NO)cc1OC | -1 | 0 | -7 | 40*
COc1ccccc1OCC(=O)NCc1ccccc1C | 1 | 0 | -16 | -6
CCN1/C(=C/c2cccc[n+]2C)C=Cc2ccc(C)cc21 | 2 | 1 | 9 | 75*
Cn1c(-c2ccccc2)c(C(C[N+](=O)[O-])c2ccco2)c2ccccc21 (stereo unspecified) | 1 | 0 | 11 | 54*
COc1ccccc1CNC(=O)c1cc2c(=O)[nH]c3ccccc3c2n1C | 2 | 4.8* | -3 | -1
COc1ccc2o/c(=N\c3sc4c(c3C(N)=O)CCCC4)c(C(=O)Nc3ccc(F)cc3)cc2c1 | 1 | 0 | -8 | 3
Cc1ccc(-c2nc3s/c(=C/c4ccc(Cl)cc4)c(=O)n3n2)cc1 | 0 | 0 | 3 | -11
CC1CCCCC1NC(=O)CN(C)S(=O)(=O)c1ccc2nc(-c3ccccc3)[nH]c2c1 (stereo unspecified) | 1 | 0 | 54* | 26
COc1ccccc1Cn1c(=S)[nH]c2cc(C(=O)N3CCCCC3)ccc2c1=O | -1 | 1 | 16 | 10
COc1ccccc1NC(C)C(=O)N/N=C/c1cccc(OC)c1O (stereo unspecified) | 0 | 0 | 21 | 16
COc1ccc2c(=O)c(-c3ccc(O)cc3)coc2c1 | -2 | 0 | -7 | 81*
CN(C)c1cccc(Nc2nc(NCc3ccccc3)c3[nH]cnc3n2)c1 | 0 | 2.4* | 15 | 1
c1ccc(-c2nc(NCc3nc4ccccc4[nH]3)c3ncn(-c4ccsc4)c3n2)cc1 | 0 | 0 | 7 | 58*
Cc1nc2nc(CNC(=O)OC(C)(C)C)nn2c(C)c1CCC(=O)NCc1ccccc1 | 0 | 1 | 16 | 6
CCOc1ccc(N(CC(=O)Nc2ccccc2C)S(=O)(=O)c2c(C)noc2C)cc1 | 1 | 1 | 13 | 55*
Cc1ccccc1-c1cnnc(NCc2cc(-c3ccccc3)on2)n1 | -2 | 0 | 18 | -3
COc1cc(C(=O)N/N=C/c2ccc(Br)s2)cc(OC)c1OC | 1 | 0 | -3 | 59*
SMILES | GPR151 ag | FBW7 act | MITF inh | TEAD-YAP inh
CC1C(=O)NN=C1C(=O)N/N=C/c1cccs1 (stereo unspecified) | -3 | 0 | 5 | 32*
Cn1c2ccccc2c(=O)c2c(=O)n(Cc3ccccc3)c(-c3ccco3)nc21 | 0 | 0 | -2 | 4
CC(C)C(NC(=O)c1cccs1)C(=O)Nc1ccc(Cl)cc1 (stereo unspecified) | 1 | 0 | 3 | -2
O=C(Nc1ccc(-c2ccn[nH]2)cc1)c1cccnc1 | -10 | 0 | -4 | 79*
COc1cc(OC)cc(C(=O)N=c2sc3c(OC)ccc(OC)c3n2C)c1 | 0 | 0 | 20 | -8
COC(CNC(=O)c1cnn2c(C)c(Cc3ccccc3Br)c(C)nc12)OC | 1 | 0 | -11 | -5
CCOc1ccccc1/C=C1\N=C(c2ccco2)OC1=O | 1 | 0 | -1 | 6
Cc1cc(N2CCCC2)nc(Nc2ccc(NS(=O)(=O)c3cccc(F)c3)cc2)n1 | -1 | 0 | -3 | 54*
O=C(N/N=C\c1ccc(O)cc1O)C(=O)N/N=C/c1ccc(O)cc1O | -1 | -1 | 69* | 13
O=C1c2ccccc2C(=O)c2c(O)c(O)cc(O)c21 | 0 | 0 | 30 | -1
Clc1cccc(Nc2nc3nonc3nc2N2CCCCC2)c1 | 0 | 0 | 6 | 43*
O=C1NC(=S)N(c2ccccc2)C(=O)/C1=C\c1ccoc1 | 1 | 0 | 71* | 3
Cc1cc(C)c2nc(SCC(=O)N3CC(=O)Nc4ccccc43)c(C#N)cc2c1 | 1 | 0 | -2 | 54*
O=c1c(CN2CCN(c3ccc(F)cc3)CC2)coc2ccccc12 | 1 | 0 | 17 | 6
CC(C)n1cnc2c(Nc3ccc4c(c3)OCO4)nc(Nc3cnccn3)nc21 | 0 | 12* | -2 | -5
COc1ccc(/C=N/Nc2ccc3ccccc3n2)cc1 | -1 | 0 | -5 | -39
CCN(CC)CCOCCOc1cccc2ccccc12 | 1 | 0 | 1 | 2
O=C(N/N=C/c1cc([N+](=O)[O-])ccc1OC(F)F)c1cc[n+]([O-])cc1 | -2 | 0 | -2 | 6
CCC/C(=N\NC(=S)Nc1ccc(S(=O)(=O)N2CCOCC2)cc1)c1ccccc1 | -2 | 0 | 6 | 4
Cc1ccc(-c2ncn(-c3ccc(Nc4ncc5ccc(Br)cc5n4)cc3)n2)cn1 | 1 | 0 | -7 | 4
FC(F)(F)c1ccc(Cn2cnc3c(NC4CC4)nc(Nc4ccc(N5CCOCC5)cc4)nc32)cc1 | 2 | 0 | 7 | -7
COc1cccc(Cn2c(=O)n(CCCCC(=O)NCc3ccco3)c(=O)c3ccccc32)c1 | -1 | 0 | 3 | 48*
Cc1cc(N2CCCCC2)nc(NCCNC(=O)c2ccco2)n1 | 2 | 0 | -8 | 41*
CSc1ccc(/C=C(\C#N)c2ccccn2)cc1 | -3 | 0 | 10 | -7
N/C(=N\N=C/c1ccc(O)cc1)c1ccccn1 | -7 | -1 | 29 | 93*
SMILES | GPR151 ag | FBW7 act | MITF inh | TEAD-YAP inh
Cc1ccc(NC(=O)c2cc3nc(-c4ccc(Cl)cc4)cc(C(F)(F)F)n3n2)cc1C | 0 | 0 | -4 | -6
O=C(NCCc1ccccc1)c1ccc2oc(=O)c(S(=O)(=O)c3ccccc3)cc2c1 | 0 | 1 | 1 | -16
CCC(C)NC(=O)CSc1nc2ccsc2c(=O)n1CCc1ccc(OC)c(OC)c1 (stereo unspecified) | -1 | 0 | -3 | -3
c1ccc(-n2cnc3c(Nc4ccc(N5CCOCC5)cc4)nc(Nc4cccnc4)nc32)cc1 | -1 | 0 | 11 | 41*
Cc1nc2cc(Cl)c([N+](=O)[O-])cc2s1 | 2 | 2.0* | 3 | 1
Cc1ccc(-c2nc(CSCC(=O)N3CCN(c4ccccn4)CC3)c(C)o2)cc1 | 1 | 0 | -10 | 40*
